Out of some 63,000 compounds screened, about 1,100 (1.7%) were called active.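 Rule for the calls: active = compounds whose percent cytotoxicity in the single-dose primary screen, scaled between solvent and toxic-drug controls, exceeds 50; inactive = the rest.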 Only a selection was taken, and actives are over-represented in it overall. Results with a measured potency or affinity are listed apart.

A short description of the assay: cytotoxicity in KRAS-transformed pancreatic duct cells, primary screen, cell-based, fluorescence, HTS (AID 431).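 Note: 0% = DMSO solvent wells and 100% = doxorubicin-treated wells.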 To be noted: HPDE-C7K KRASV12 cells, Alamar Blue viability, 48 h; at 10 µM; hits give high values. (Resazurin is reduced to fluorescent resorufin, in cell work by metabolically active cells.)
With `O=C(Cc1cn2ccsc2n1)Nc1nc2c(s1)CCCC2`, the cytotoxicity is 23.2% (inactive).

With `CCc1ccc(C2CC(=O)N3CN(c4ccccc4)CSC3=C2C#N)cc1` (centres undefined), the cytotoxicity was 2.4% (inactive).

As to `CCCCCC(=O)N1CCN(c2ccc(C(C)=O)cc2F)CC1`, the cytotoxicity was 0.9% (inactive).

Take `COCCN1Cc2cccc(C(=O)Nc3cccc(OC)c3)c2C1=O`: the cytotoxicity is -3.5% (inactive).

Take `COc1ccc(S(=O)(=O)Nc2cccc(Cl)c2)cc1OC`: the cytotoxicity was 9.4% (inactive).

For `CC1CCCCN1C(=O)CSc1nc(C2CC2)nc2c1cnn2-c1ccccc1` (centres undefined), the cytotoxicity was 1.1% (inactive).

For the compound `CCOC(=O)c1ccc(Oc2cc(C)nc(SC)n2)cc1`, the cytotoxicity was 55.4% (active).

For the compound `COc1ccccc1N1CCN(C(=O)C2CCN(S(=O)(=O)c3ccc(Cl)cc3)CC2)CC1`, the cytotoxicity is -11.9% (inactive).

Regarding `COC(=O)C1=C(C)n2nnnc2NC1c1cc2ccccc2o1` (centres undefined), the cytotoxicity was 4.4% (inactive).

Take `N#C/C(=C\c1ccco1)Sc1nc2ccccc2s1`: the cytotoxicity was 43.6% (inactive).

Regarding `O=c1c2ccccc2c(/C=N/c2ncn[nH]2)c(O)n1Cc1ccccc1`, the cytotoxicity is 17.3% (inactive).

Take `O=C1CN(C(=O)c2cccs2)c2ccccc2N1`: the cytotoxicity was -12.5% (inactive).

Take `CSc1ccc(C2C(C#N)=C(N)Oc3c2ccc(=O)c2c(C)oc(C)c32)cc1` (centres undefined): the cytotoxicity was -2.3% (inactive).

`CCOc1cccc(-c2nnc3sc(COc4ccc(Cl)cc4)nn23)c1`: the cytotoxicity is 24.5% (inactive).

Turning to `CCOc1ccc(-c2nnn(CC(=O)NCc3ccco3)n2)cc1`, the cytotoxicity was 0.2% (inactive).

Regarding `O=C(NCCc1ccccc1)c1ccnc(/C=N/O)c1`, the cytotoxicity is -14.3% (inactive).

Consider `CC(C)(O)C1=NOC(c2ccccc2)C1` (centres undefined), for which the cytotoxicity was 6.7% (inactive).

For `O=C(CN(C(=O)Cn1nnc(-c2cccs2)n1)c1cnc2ccccc2c1)NCC1CCCO1` (centres undefined), the cytotoxicity was -3.6% (inactive).

For `O=C(COCCOCC(=O)N(c1ccccn1)C1CCCCC1)N(c1ccccn1)C1CCCCC1`, the cytotoxicity is -24% (inactive).

As for `CCOC(=O)Cc1nn2c(=O)cc(C)nc2s1`, the cytotoxicity was -0.8% (inactive).

For the compound `O=C(Nc1ccccc1)NC1(C(=O)NCCCN2CCOCC2)CCCCC1`, the cytotoxicity is 0.6% (inactive).

With `O=C(NCc1ccccn1)C1CCCN(S(=O)(=O)c2ccc(Br)cc2)C1` (centres undefined), the cytotoxicity is -8.1% (inactive).

Turning to `CCCCn1c(NC(=O)c2ccc(F)cc2)c(C#N)c2nc3ccccc3nc21`, the cytotoxicity was 87.7% (active).

As to `N=c1c2c(-c3ccccc3)c(-c3ccccc3)n(Cc3ccco3)c2ncn1CCN1CCOCC1`, the cytotoxicity was 32.6% (inactive).

On to `CCC1CCCCN1c1nc(-c2cccc(OC)c2O)nc2ccccc12` (centres undefined), for which the cytotoxicity was 8.3% (inactive).

On to `Cc1ccccc1C(=O)Nc1nnc(-c2ccc(F)cc2)o1`, for which the cytotoxicity was 10.5% (inactive).

As to `OC1CCCN(Cc2cccc3ccccc23)C1` (centres undefined), the cytotoxicity is 9.5% (inactive).

On to `O=C1Nc2ccccc2C12OCC(COc1ccc(Cl)cc1)O2` (centres undefined), for which the cytotoxicity was 36.3% (inactive).

Regarding `CC(C)Cn1c(SCC(=O)NC2CCCc3ccccc32)nc(O)cc1=O` (centres undefined), the cytotoxicity was -9.4% (inactive).

For the compound `COc1cccc(-n2nnnc2SCC(=O)c2cc(OC)ccc2OC)c1`, the cytotoxicity was -8.2% (inactive).

Consider `COc1ccc2c(c1)Sc1ccccc1N2CCN(C)C`, for which the cytotoxicity was 27.8% (inactive).

In the case of `N#CC1=C(N)Oc2c(ccc3cccnc23)C1c1cccnc1` (centres undefined), the cytotoxicity was 42.1% (inactive).

Turning to `CCN1CCN(c2ncc(C(=O)Nc3cc(Cl)c(OC)cc3OC)c3ccccc23)CC1`, the cytotoxicity was 11.7% (inactive).

Take `CCc1nc2sc3c(c2c(=O)n1N)CCC3`: the cytotoxicity was -6.1% (inactive).

For `CCn1ncc(C2=NOC(C(=O)NCc3ccc(OC)cc3)C2)c1C` (centres undefined), the cytotoxicity is 23.7% (inactive).

With `CCOc1cc(S(=O)(=O)NCCN2CCOCC2)c(C)cc1C`, the cytotoxicity was -17.8% (inactive).

For the compound `C=CCNc1ncnc2c1ncn2C1OC(CO)C(O)C1O` (centres undefined), the cytotoxicity is 53.6% (active).

As for `N#C/C(=C(/O)COC(=O)c1ccc2c(c1)OCCO2)c1nc2ccccc2[nH]1`, the cytotoxicity was 17.6% (inactive).

As to `Cc1[nH]n2c(=O)cc(C(C)(C)C)nc2c1-c1ccccc1`, the cytotoxicity is 81.8% (active).

For `COc1ccc(NC(=O)CSc2nnc(-c3ccco3)n2C)cc1`, the cytotoxicity is 0.5% (inactive).

In the case of `COc1ccc(Cn2c(-c3ccco3)nc3oc4ccccc4c(=O)c3c2=O)cc1`, the cytotoxicity is 8.5% (inactive).

Consider `Fc1ccc(Br)cc1C1C=C(c2ccc(Br)s2)Nc2ncnn21` (centres undefined), for which the cytotoxicity was 56.5% (active).

`CCOC(=O)N1CCN(C(=O)c2ccc3c(c2)NC(=O)C(N2CCOCC2)S3)CC1` (centres undefined): the cytotoxicity was -7.4% (inactive).

As for `NC1=NC2(CCCCC2)n2c(nc3ccccc32)N1`, the cytotoxicity was 19% (inactive).

Consider `CC(NC(=O)Nc1nccs1)(C(F)(F)F)C(F)(F)F`, for which the cytotoxicity is -3.9% (inactive).

As to `CCOC(=O)N1CCN(S(=O)(=O)c2cc(Cl)ccc2Cl)CC1`, the cytotoxicity was -7.3% (inactive).

Regarding `COc1ccc(C2C(C#N)=C(SC)NC3=C2C(=O)CC(C)(C)C3)cc1` (centres undefined), the cytotoxicity was -1.7% (inactive).

As to `O=C(CSc1ncc(-c2ccc(F)cc2)n1Cc1ccco1)Nc1ccc2c(c1)OCO2`, the cytotoxicity is 86.3% (active).

On to `CC1(C)Cc2c(c(N3CCCC3)nc3sc4c(N5CCN(CCO)CC5)ncnc4c23)CO1`, for which the cytotoxicity was 67.8% (active).

Consider `O=C(Oc1c(Cl)cc(Cl)c2cccnc12)N1CCOCC1`, for which the cytotoxicity is -2.4% (inactive).

Turning to `CC(=O)Oc1ccc(N(C(C)=O)S(=O)(=O)c2cccs2)cc1`, the cytotoxicity is 8.2% (inactive).

As for `CCn1c2ccccc2c2cc(N)ccc21`, the cytotoxicity was 22.9% (inactive).

Turning to `O=C(NCc1ccco1)C(Cc1ccccc1)N1C(=O)c2ccccc2C1=O` (centres undefined), the cytotoxicity is -12.8% (inactive).

Consider `Cc1ccc(C)n1-c1ncn[nH]1`, for which the cytotoxicity was 1.3% (inactive).

Regarding `COc1ccc(C/C(O)=C(\C#N)c2nc3ccccc3s2)cc1`, the cytotoxicity is 46.6% (inactive).

In the case of `N#Cc1nc(COc2ccccc2)oc1NCCN1CCOCC1`, the cytotoxicity was -18.1% (inactive).

For `CCCSc1ccc2nc(NC(=O)OC)[nH]c2c1`, the cytotoxicity is 63.4% (active).

Consider `Cc1nc(NC(=O)c2ccccc2)sc1-c1csc(NCc2ccco2)n1`, for which the cytotoxicity is 73.6% (active).

For the compound `COc1ccc(-c2noc(C)c2-c2ccc3ccccc3n2)c(O)c1`, the cytotoxicity was 54.3% (active).

Values taken from PubChem BioAssay AID431 (Sanford-Burnham Center for Chemical Genomics, 2006).
